SMILES strings stand for the structures. Compounds without any hit were thinned out: in the full panel of roughly 83,000, 20% have a hit.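 Step 1: grow cells in 96-well plates. Step 2: add test compound at a single concentration. Step 3: incubate 48 h. Step 4: record percent growth.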 Active and inactive are the calls of the source. How the source made its calls: active means growth percent below 10; inactive means the rest.

For the first experiment, the system named is HCT-15 colon. The experiment can be described thus: NCI-60 one-dose screen, 48 h (100 = growth as untreated, 0 = no growth, -100 = all killed). The following applies: 10 µM.
For the molecule `Nc1ccc2c(c1)C1(CCC2)NC(=O)NC1=O` (stereo not drawn), the growth is 92.7% (inactive).

In the case of `CN(C)N=Nc1nn(C(=O)Nc2ccc(Cc3ccccc3)cc2)c2ccccc12`, the growth is 36.2% (inactive).

Take `CCOC(=O)C1(CC(C)C)CCOC1=O` (stereo not drawn): the growth was 96.7% (inactive).

Consider `COc1ccc2c(c1)nc(N)c1c3cccnc3cn21`, for which the growth was 19.5% (inactive).

In the case of `CSCCCNC(=O)c1ccc2c(c1)/C(=C/c1[nH]c(C)cc1C)C(=O)N2`, the growth is 22.5% (inactive).

Consider `CC(=O)O[C@]1(C)CC[C@H]2[C@H](CNCCc3ccc(Cl)cc3)C(=O)O[C@@H]2C2=C(C)C(=O)C[C@H]21`, for which the growth is 88.4% (inactive).

As for `CN(CCc1ccccn1)c1ccccc1`, the growth is 89.8% (inactive).

`C#Cc1ccc(-n2c(/C=C/c3ccc(Cl)c(F)c3)nc3ncccc3c2=O)cc1`: the growth is 2.43% (active).

Take `COc1cccc(Cn2c(-c3nonc3N)nc3ccccc32)c1`: the growth is 24.1% (inactive).

On to `Nc1c(C(=O)Nc2cccc3ccccc23)sc2nc3c(cc12)C(=O)CCC3`, for which the growth was 18.9% (inactive).

As for `COc1ccc(Nc2ccnc(NCCNc3ccnc4cc(Cl)ccc34)n2)cc1`, the growth is 36.8% (inactive).

Consider `COc1cc(C(=O)/C=C/c2cc(-c3cc(OC)c(OC)c(OC)c3)n[nH]2)cc(OC)c1OC`, for which the growth was 3.63% (active).

Regarding `CC(=O)N1C/C(=C/c2ccc(Cl)cc2)C(=O)/C(=C/c2ccc(Cl)cc2)C1`, the growth is -5.84% (active).

`COc1cc(/C=N/NC(=O)c2ccccc2Nc2cccc(C(F)(F)F)c2)cc(OC)c1OC`: the growth is 7.05% (active).

The next experiment has as its system HT29 colon. The description is as above. The following applies: 10 µM.
Consider `CCCCCCCNc1nc(C=O)ncc1-c1ccc(C(F)(F)F)cc1`, for which the growth was 86.8% (inactive).

Turning to `C#Cc1ccc(-n2c(/C=C/c3ccc4ccccc4n3)nc3ncccc3c2=O)cc1`, the growth was -61.4% (active).

As to `O=C1c2ccc3c4c(ccc(c24)C(=O)N1CCNCc1ccccc1)C(=O)N(CCNCc1ccccc1)C3=O`, the growth was -16.5% (active).

Regarding `CCN(CC)Cc1cc(Nc2ccnc3cc(Cl)ccc23)ccc1OC`, the growth is 33.7% (inactive).

Take `Nc1ccc2c(c1)C1(CCC2)NC(=O)NC1=O` (stereo not drawn): the growth is 104% (inactive).

On to `O=C(Nc1cccc(Cl)c1)Nc1nccs1`, for which the growth was 94.4% (inactive).

Turning to `N=C(N)c1ccc(-c2ccc(-c3cccs3)s2)s1`, the growth is -79.5% (active).

Consider `O=C1NC(=O)N(Cc2ccccc2)CC1Br` (stereo not drawn), for which the growth is 77.3% (inactive).

For `COc1cc(C(=O)N2CCN(c3ccccc3OC)CC2)c(N)cc1OCCCN1CCN(c2ccccc2OC)CC1`, the growth is 98.2% (inactive).

On to `CN(C)CCN=c1nc2c(c(N)n1-c1ccccc1)c(=S)n(-c1ccccc1)c(=S)n2-c1ccccc1`, for which the growth is -35.7% (active).

As to `CCOC(=O)c1ccc(NC(=O)Nc2ncc(Cl)cc2Cl)cc1`, the growth was 95.3% (inactive).

For `CN(C)N=Nc1nn(C(=O)Nc2ccc(Cc3ccccc3)cc2)c2ccccc12`, the growth was 41% (inactive).

Turning to `CC(=O)N(C)c1ccc(Nc2ccc(Nc3ccc(N(C)C(C)=O)cc3)c3c2C(=O)c2ccccc2C3=O)cc1`, the growth was 68.6% (inactive).

As for `CCOC(=O)C1(CC(C)C)CCOC1=O` (stereo not drawn), the growth is 104% (inactive).

Consider `COc1ccc2c(c1)nc(N)c1c3cccnc3cn21`, for which the growth was -5.58% (active).

With `CSCCCNC(=O)c1ccc2c(c1)/C(=C/c1[nH]c(C)cc1C)C(=O)N2`, the growth is 31.2% (inactive).

Consider `COc1cc(Cl)cc(-c2nn(-c3cccc(NC(=O)Nc4ccc(Cl)c(Cl)c4)c3)cc2-c2ccncc2)c1`, for which the growth is 7.39% (active).

As for `CC1=C(N2CCOCC2)C(N2CCOCC2)=C(C)C(=O)C1=O`, the growth is 111% (inactive).

Turning to `COc1cc(-c2nc(Nc3nc4ccccc4s3)[nH]c(=O)c2C#N)cc(OC)c1O`, the growth was 110% (inactive).

`COc1ccc(CN2CCC(N3CCCC3=O)c3cc(Cl)ccc32)cc1` (stereo not drawn): the growth was 88.8% (inactive).

`CC(=O)O[C@]1(C)CC[C@H]2[C@H](CNCCc3ccc(Cl)cc3)C(=O)O[C@@H]2C2=C(C)C(=O)C[C@H]21`: the growth was 90% (inactive).

For `COc1ccc(-c2nn(-c3cccc(NC(=O)Nc4cc(C(F)(F)F)cc(C(F)(F)F)c4)c3)cc2-c2ccncc2)cc1Cl`, the growth is -17.4% (active).

For `CN(CCc1ccccn1)c1ccccc1`, the growth is 102% (inactive).

For the molecule `COc1ccc(N=C2C(=Nc3ccc(OC)cc3)N(c3ccc(N(C)C)cc3)C(=S)N2c2ccc(OC)cc2)cc1`, the growth is 84% (inactive).

Turning to `COc1cc2nc(Nc3cccc(NC(C)=O)c3)nc(N)c2cc1OC`, the growth is 111% (inactive).

For the molecule `C#Cc1ccc(-n2c(/C=C/c3ccc(Cl)c(F)c3)nc3ncccc3c2=O)cc1`, the growth was -53.5% (active).

`COc1cccc(Cn2c(-c3nonc3N)nc3ccccc32)c1`: the growth is -5.42% (active).

As for `c1ccc([I+]c2ccccc2)cc1`, the growth was 31.4% (inactive).

With `O=C(c1cccs1)c1ccccc1Cc1ccccc1`, the growth was 96.6% (inactive).

As to `COc1ccc(-c2ccc(-c3ccc(C(=N)N)cn3)o2)cc1`, the growth is 14.1% (inactive).

Turning to `Nc1c(C(=O)Nc2cccc3ccccc23)sc2nc3c(cc12)C(=O)CCC3`, the growth is 8.98% (active).

Consider `COc1ccc(Nc2ccnc(NCCNc3ccnc4cc(Cl)ccc34)n2)cc1`, for which the growth is 9.08% (active).

In the case of `O=C(Nc1ccc(Cl)c([N+](=O)[O-])c1)Nc1nc2ccccc2s1`, the growth is 87.3% (inactive).

On to `COc1cc(C(=O)/C=C/c2cc(-c3cc(OC)c(OC)c(OC)c3)n[nH]2)cc(OC)c1OC`, for which the growth is -47.5% (active).

Take `CC(=O)N1C/C(=C/c2ccc(Cl)cc2)C(=O)/C(=C/c2ccc(Cl)cc2)C1`: the growth is -62.2% (active).

Take `COc1cc(/C=N/NC(=O)c2ccccc2Nc2cccc(C(F)(F)F)c2)cc(OC)c1OC`: the growth was 8.62% (active).

`O=C1N=NC2=C1c1c3ccccc3c(O)n1CC2`: the growth was 103% (inactive).

As to `CS(=O)(=O)Nc1cccc(-c2cc(-c3ccccc3Cl)c(C#N)c(N)n2)c1`, the growth was 15.6% (inactive).

`N#Cc1ncc(-c2ccc(C(F)(F)F)cc2)c(NCc2cc(C(F)(F)F)cc(C(F)(F)F)c2)n1`: the growth was 9.29% (active).

For the origin of these results see PubChem BioAssay (NCI).
